# In the supplement of paper PMC12067093, “Discovery and optimisation of a covalent ligand for TRIM25 and its application to targeted protein ubiquitination” (Chemical Science, 2025):
# Targets with the largest changes are over-represented here; the source holds about 21,000 in all.
# Target: XPOT_O43592_877_HIVPACFLAPLK (UniProt O43592)
# Test: probe-labelled cysteine peptide fold change vs DMSO (competition) (log2 fold change); higher = less target engagement (more negative = stronger competition)
# Conditions: THP-1, incubation time: 4 h
# 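Note: competitive chemoproteomic profiling in live THP-1 cells with an iodoacetamide desthiobiotin (IA-DTB) probe, comparing probe-labelled peptide intensities in compound-treated cells against DMSO-treated controls.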
# Sequence of UniProt O43592 (O43592 whole entry, looked up): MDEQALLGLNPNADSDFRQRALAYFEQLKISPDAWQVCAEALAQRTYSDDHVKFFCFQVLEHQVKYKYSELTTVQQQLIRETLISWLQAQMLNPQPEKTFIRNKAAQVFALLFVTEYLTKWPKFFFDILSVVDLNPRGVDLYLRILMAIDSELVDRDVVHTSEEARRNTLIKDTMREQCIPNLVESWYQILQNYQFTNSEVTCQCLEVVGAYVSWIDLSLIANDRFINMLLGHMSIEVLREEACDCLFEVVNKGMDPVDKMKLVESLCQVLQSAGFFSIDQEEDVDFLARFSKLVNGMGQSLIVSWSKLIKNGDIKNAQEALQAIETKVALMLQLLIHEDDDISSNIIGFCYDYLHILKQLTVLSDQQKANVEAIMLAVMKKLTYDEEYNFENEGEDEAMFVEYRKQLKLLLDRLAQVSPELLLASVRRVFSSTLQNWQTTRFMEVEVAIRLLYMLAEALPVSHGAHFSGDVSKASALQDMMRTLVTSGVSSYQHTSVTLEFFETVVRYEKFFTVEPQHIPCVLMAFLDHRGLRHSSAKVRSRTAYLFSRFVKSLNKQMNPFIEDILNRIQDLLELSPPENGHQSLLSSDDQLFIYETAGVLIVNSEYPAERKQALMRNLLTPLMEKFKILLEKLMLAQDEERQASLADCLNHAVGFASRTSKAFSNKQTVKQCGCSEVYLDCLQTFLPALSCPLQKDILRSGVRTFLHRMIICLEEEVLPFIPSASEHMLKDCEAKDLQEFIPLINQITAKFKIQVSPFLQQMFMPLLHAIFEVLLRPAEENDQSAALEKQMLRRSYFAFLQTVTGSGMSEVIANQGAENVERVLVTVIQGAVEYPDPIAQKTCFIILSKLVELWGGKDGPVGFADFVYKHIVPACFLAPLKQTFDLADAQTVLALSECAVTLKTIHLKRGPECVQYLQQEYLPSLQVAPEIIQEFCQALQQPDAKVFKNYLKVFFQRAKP
structure (smiles),measurement,setting,value
CC1Cc2ccccc2N1C(=O)C1CCCN(C(=O)CCl)C1 (mixture of isomers) [TRIM25 ligand 11 (diastereomer mixture)],probe-labelled cysteine peptide fold change,10 µM,0.0433
same,probe-labelled cysteine peptide fold change,50 µM,0.0734
